# Reference: the supplement of paper PMC10077471
# The full ranking holds about 1,900 compounds; the median of “excess over highest single agent (ExcessHSA) synergy score, 6x6 matrix” is about -83, and the lowest 2% start at about -370. The sample holds the lowest values, similar compounds and a random draw of the others, so the mix is not that of the screen.
# Test system: NCI-H446
# Experiment: excess over highest single agent (ExcessHSA) synergy score, 6x6 matrix; higher = less synergy (more negative = stronger synergy)
# Settings: 72 h; CellTiter-Glo viability
row,Structure (SMILES),excess over highest single agent
1,Cc1c(NC(=O)c2ccc(C(C)(C)C)cc2)cccc1-c1cn(C)c(=O)c(Nc2ccc(C(=O)N3CCOCC3)cc2)n1 + Cc1sc2c(c1C)C(c1ccc(Cl)cc1)=N[C@@H](CC(=O)OC(C)(C)C)c1nnc(C)n1-2 [NCGC00250412-19],-90.9
2,Nc1ccn([C@@H]2O[C@H](CO)[C@@H](O)[C@@H]2O)c(=O)n1 + Cc1sc2c(c1C)C(c1ccc(Cl)cc1)=N[C@@H](CC(=O)OC(C)(C)C)c1nnc(C)n1-2 [NCGC00250412-19],-107
3,COc1ccc(Nc2nccc(NCCO)n2)cc1 + Cc1sc2c(c1C)C(c1ccc(Cl)cc1)=N[C@@H](CC(=O)OC(C)(C)C)c1nnc(C)n1-2 [NCGC00250412-19],81.9
4,Nc1ccn([C@@H]2O[C@H](CO)[C@@H](O)C2(F)F)c(=O)n1 + Cc1sc2c(c1C)C(c1ccc(Cl)cc1)=N[C@@H](CC(=O)OC(C)(C)C)c1nnc(C)n1-2 [NCGC00250412-19],-379
5,CCN(CC)CCn1c(=O)c(Cc2ccc(OC)cc2)nc2ccccc21 + Cc1sc2c(c1C)C(c1ccc(Cl)cc1)=N[C@@H](CC(=O)OC(C)(C)C)c1nnc(C)n1-2 [NCGC00250412-19],-47.3
6,O=c1[nH]c(=O)n([C@H]2C[C@H](O)[C@@H](CO)O2)cc1F + Cc1sc2c(c1C)C(c1ccc(Cl)cc1)=N[C@@H](CC(=O)OC(C)(C)C)c1nnc(C)n1-2 [NCGC00250412-19],-390
7,CC(=O)N1CCN(c2ccc(OCc3nn(C)c(C)c3-c3cccc4c(CCCOc5cccc6ccccc56)c(C(=O)O)n(Cc5cccnc5)c34)cc2)CC1 + Cc1sc2c(c1C)C(c1ccc(Cl)cc1)=N[C@@H](CC(=O)OC(C)(C)C)c1nnc(C)n1-2 [NCGC00250412-19],97.8
8,CN(C)c1ccc(C2Nc3ccc4ccccc4c3C3=C2C(=O)CC(C)(C)C3)cc1Br (stereo not drawn) + Cc1sc2c(c1C)C(c1ccc(Cl)cc1)=N[C@@H](CC(=O)OC(C)(C)C)c1nnc(C)n1-2 [NCGC00250412-19],-30.1
9,CC(O)(C#Cc1ccc2c(c1)N(c1nc(N)ncc1Cl)CC2)c1nccs1 (stereo not drawn) + Cc1sc2c(c1C)C(c1ccc(Cl)cc1)=N[C@@H](CC(=O)OC(C)(C)C)c1nnc(C)n1-2 [NCGC00250412-19],54
10,Cc1ccc(S(=O)(=O)Nc2cc(Cl)ccc2C(=O)Nc2nc(-c3ccccc3)cs2)cc1 + Cc1sc2c(c1C)C(c1ccc(Cl)cc1)=N[C@@H](CC(=O)OC(C)(C)C)c1nnc(C)n1-2 [NCGC00250412-19],214
11,Cc1cc(SCc2sc(-c3ccc(C(F)(F)F)cc3)nc2C)ccc1OCC(=O)O + Cc1sc2c(c1C)C(c1ccc(Cl)cc1)=N[C@@H](CC(=O)OC(C)(C)C)c1nnc(C)n1-2 [NCGC00250412-19],-98.3
12,CN(C)C[C@@H]1CCn2cc(c3ccccc32)C2=C(C(=O)NC2=O)c2cn(c3ccccc23)CCO1 + Cc1sc2c(c1C)C(c1ccc(Cl)cc1)=N[C@@H](CC(=O)OC(C)(C)C)c1nnc(C)n1-2 [NCGC00250412-19],-125
13,Nc1ccn([C@@H]2O[C@H](CO)[C@@H](O)[C@H]2O)c(=O)n1 + Cc1sc2c(c1C)C(c1ccc(Cl)cc1)=N[C@@H](CC(=O)OC(C)(C)C)c1nnc(C)n1-2 [NCGC00250412-19],-268
14,O=C1NC(=O)/C(=C/c2ccc3nccc(-c4ccncc4)c3c2)S1 + Cc1sc2c(c1C)C(c1ccc(Cl)cc1)=N[C@@H](CC(=O)OC(C)(C)C)c1nnc(C)n1-2 [NCGC00250412-19],-177
15,O=c1c(-c2ccc(O)cc2)coc2cc(O[C@@H]3O[C@H](CO)[C@@H](O)[C@H](O)[C@H]3O)ccc12 + Cc1sc2c(c1C)C(c1ccc(Cl)cc1)=N[C@@H](CC(=O)OC(C)(C)C)c1nnc(C)n1-2 [NCGC00250412-19],-180
16,NS(=O)(=O)c1ccc(Nc2nc(OCC3CCCCC3)c3[nH]cnc3n2)cc1 + Cc1sc2c(c1C)C(c1ccc(Cl)cc1)=N[C@@H](CC(=O)OC(C)(C)C)c1nnc(C)n1-2 [NCGC00250412-19],-148
17,CN(C)c1ccc2cc(C(=O)N[C@@H](CCCN=C(N)CCl)C(=O)NCc3ccccc3)ccc2c1 + Cc1sc2c(c1C)C(c1ccc(Cl)cc1)=N[C@@H](CC(=O)OC(C)(C)C)c1nnc(C)n1-2 [NCGC00250412-19],-202
18,O=c1cc(N2CCOCC2)oc2c(-c3cccc4c3sc3ccccc34)cccc12 + Cc1sc2c(c1C)C(c1ccc(Cl)cc1)=N[C@@H](CC(=O)OC(C)(C)C)c1nnc(C)n1-2 [NCGC00250412-19],-318
19,Oc1ccc(C2=Cc3ccc(O)cc3OC2)cc1 + Cc1sc2c(c1C)C(c1ccc(Cl)cc1)=N[C@@H](CC(=O)OC(C)(C)C)c1nnc(C)n1-2 [NCGC00250412-19],-209

row,Structure (SMILES),excess over highest single agent
1,C=C1C(=O)[C@]23[C@H](O)[C@H]1CC[C@H]2[C@@]12CO[C@]3(O)[C@@H](O)[C@@H]1C(C)(C)CC[C@@H]2O + Cc1sc2c(c1C)C(c1ccc(Cl)cc1)=N[C@@H](CC(=O)OC(C)(C)C)c1nnc(C)n1-2 [NCGC00250412-19],-378
2,O=c1cc(N2CCOCC2)oc2c(-c3ccccc3)cccc12 + Cc1sc2c(c1C)C(c1ccc(Cl)cc1)=N[C@@H](CC(=O)OC(C)(C)C)c1nnc(C)n1-2 [NCGC00250412-19],83.7
3,O=c1[nH]c(=O)n([C@H]2C[C@H](O)[C@@H](CO)O2)cc1I + Cc1sc2c(c1C)C(c1ccc(Cl)cc1)=N[C@@H](CC(=O)OC(C)(C)C)c1nnc(C)n1-2 [NCGC00250412-19],-172
4,CCCNC(=O)[C@H]1O[C@@H]1C(=O)N[C@H](C(=O)N1CCC[C@H]1C(=O)OC)[C@@H](C)CC + Cc1sc2c(c1C)C(c1ccc(Cl)cc1)=N[C@@H](CC(=O)OC(C)(C)C)c1nnc(C)n1-2 [NCGC00250412-19],-117
5,C[C@H](NCc1ccc2c(c1)nc(NC(=O)c1ccc(-c3cn[nH]c3)s1)n2CCc1ccccc1)C(C)(C)C + Cc1sc2c(c1C)C(c1ccc(Cl)cc1)=N[C@@H](CC(=O)OC(C)(C)C)c1nnc(C)n1-2 [NCGC00250412-19],-305
6,Cc1cc(OCCCS(C)(=O)=O)cc(C)c1-c1cccc(COc2ccc3c(c2)OC[C@H]3CC(=O)O)c1 + Cc1sc2c(c1C)C(c1ccc(Cl)cc1)=N[C@@H](CC(=O)OC(C)(C)C)c1nnc(C)n1-2 [NCGC00250412-19],-123
7,CC1CCN(c2cc(N3CCN(C)CC3)ccc2NC(=O)c2cc(C#N)c[nH]2)CC1 + Cc1sc2c(c1C)C(c1ccc(Cl)cc1)=N[C@@H](CC(=O)OC(C)(C)C)c1nnc(C)n1-2 [NCGC00250412-19],106
8,CN(C)CC(=O)N1CCC(c2ccc(NC(=O)c3ncc(C#N)[nH]3)c(C3=CCCCC3)c2)CC1 + Cc1sc2c(c1C)C(c1ccc(Cl)cc1)=N[C@@H](CC(=O)OC(C)(C)C)c1nnc(C)n1-2 [NCGC00250412-19],53.2
9,CC(=O)O/N=C1/C(c2c(O)[nH]c3cc(Br)ccc23)=Nc2ccccc21 + Cc1sc2c(c1C)C(c1ccc(Cl)cc1)=N[C@@H](CC(=O)OC(C)(C)C)c1nnc(C)n1-2 [NCGC00250412-19],54.4
10,COc1cc(NCc2ccc3nc(N)nc(N)c3c2C)cc(OC)c1OC + Cc1sc2c(c1C)C(c1ccc(Cl)cc1)=N[C@@H](CC(=O)OC(C)(C)C)c1nnc(C)n1-2 [NCGC00250412-19],-213
11,Cc1cn([C@@H]2C[C@@H](O)[C@H](CO)O2)c(=O)[nH]c1=O + Cc1sc2c(c1C)C(c1ccc(Cl)cc1)=N[C@@H](CC(=O)OC(C)(C)C)c1nnc(C)n1-2 [NCGC00250412-19],21.8
12,CCOC(=O)/C=C/[C@H](C[C@@H]1CCNC1=O)NC(=O)[C@@H](CC(=O)[C@@H](NC(=O)c1cc(C)on1)C(C)C)Cc1ccc(F)cc1 + Cc1sc2c(c1C)C(c1ccc(Cl)cc1)=N[C@@H](CC(=O)OC(C)(C)C)c1nnc(C)n1-2 [NCGC00250412-19],-127
13,CCNC(=O)c1cc2c(-c3cc(OCCN4CCCC4)c(Cl)cc3Cl)nc(N)nc2s1 + Cc1sc2c(c1C)C(c1ccc(Cl)cc1)=N[C@@H](CC(=O)OC(C)(C)C)c1nnc(C)n1-2 [NCGC00250412-19],-89.1
14,CNc1nc(Nc2ccc(C(=O)N3CCOCC3)cc2OC)ncc1Cl + Cc1sc2c(c1C)C(c1ccc(Cl)cc1)=N[C@@H](CC(=O)OC(C)(C)C)c1nnc(C)n1-2 [NCGC00250412-19],436
15,O=C(C[C@@H]1C/C=C/CCC(=O)O[C@H](c2ccccc2)CNC1=O)NCc1ccc(Cl)cc1 + Cc1sc2c(c1C)C(c1ccc(Cl)cc1)=N[C@@H](CC(=O)OC(C)(C)C)c1nnc(C)n1-2 [NCGC00250412-19],-98.1
16,CCN1CCN(CC(=O)Nc2ccc(-c3cccc4c(=O)cc(N5CCOCC5)oc34)c3sc4ccccc4c23)CC1 + Cc1sc2c(c1C)C(c1ccc(Cl)cc1)=N[C@@H](CC(=O)OC(C)(C)C)c1nnc(C)n1-2 [NCGC00250412-19],-383
17,c1ccc2c(CCNc3ccc(Nc4ccncc4)cc3)c[nH]c2c1 + Cc1sc2c(c1C)C(c1ccc(Cl)cc1)=N[C@@H](CC(=O)OC(C)(C)C)c1nnc(C)n1-2 [NCGC00250412-19],-76.1
18,CC(C)(O)Cn1c(NC(=O)c2ccc(-c3cn[nH]c3)s2)nc2cc(CN3CCOCC3)ccc21 + Cc1sc2c(c1C)C(c1ccc(Cl)cc1)=N[C@@H](CC(=O)OC(C)(C)C)c1nnc(C)n1-2 [NCGC00250412-19],-423
19,CC(NCc1ccc2c(c1)nc(NC(=O)c1ccc(-c3cn[nH]c3)s1)n2CC(C)(C)O)C(C)(C)C (stereo not drawn) + Cc1sc2c(c1C)C(c1ccc(Cl)cc1)=N[C@@H](CC(=O)OC(C)(C)C)c1nnc(C)n1-2 [NCGC00250412-19],-312
